Source: PubChem
PGK inhibitor: T. brucei PGK inhibition | PGK/GAPDH coupled, Kinase-Glo luminescence, 60 min | Potency, µM (top dose mostly 57.5 µM), actives largely listed as inhibitors | P07378 | 380,000 compounds, 0.043% hits; further: nearly all actives have a fitted effect of over 60% in size
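Recombinant glycosomal PGK reaction used 1,3-bisphosphoglycerate generated in-well by GAPDH (100nM final) in 100mM TEA pH 7.6, 5mM MgCl2, 0.01% Tween-20. After 60 minutes at room temperature, ATP was read by Kinase-Glo Plus luminescence end-point.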
RECQ1 inh: RECQ1 (human) helicase inhibition; P46063; RECQ1 DNA unwinding, red fluorescence kinetic read; Potency, µM (top dose mostly 57.3 µM), usual class: inhibitors; 240,000 compounds, 0.54% hits; AID 2549; further: nearly all actives have a fitted effect of over 30% in size
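50 nM RECQ1T1 preincubated 15 min with compound in Tris pH 8.0 buffer with MgCl2, DTT, Tween-20 and 2.5 ug/ml poly(dI-dC); started with 200 nM TAMRA/BHQ-2 forked duplex and 2 mM ATP. Unwinding read as fluorescence (525/598 nm), two reads 2 h apart.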
TDP1 inh: blocks human tyrosyl-DNA phosphodiesterase 1. Q9NUW8. recombinant TDP1, AlphaScreen DNA substrate cleavage. Potency, µM (top dose mostly 130 µM), hits mostly inhibitors. 350,000 compounds, 0.28% hits; further: nearly all actives have a fitted effect of over 40% in size
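Signal: AlphaScreen proximity between streptavidin donor and anti-FITC acceptor beads on intact substrate. Reaction: Tdp1 1 nM, substrate 15 nM final, 5 min RT after 15 min compound preincubation.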
APE1 inh: blocks human APE1 abasic DNA cleavage; Potency, µM (top dose mostly 65.8 µM), usual class: inhibitors; 350,000 compounds, 0.35% hits; AID 2517; recombinant APE1, TAMRA/BHQ-2 abasic DNA cleavage fluorescence; further: nearly all actives have a fitted effect of over 55% in size
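Incision of a quenched TAMRA/BHQ-2 THF abasic-site duplex (50 nM) by 0.75 nM APE1, after 15 min compound preincubation, measured as fluorescence increase over three 60 s reads. Values normalized to buffer, DMSO and NSC13755 control wells.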
BLM helicase inh: blocks DNA unwinding by human BLM helicase; recombinant BLM DNA unwinding, fluorescence dequenching; Potency, µM (doses to about 56.1 µM), usual class: inhibitors; 350,000 compounds, 0.2% hits; further: nearly all actives have a fitted effect of over 35% in size
Target sequence (P54132 whole entry, looked up): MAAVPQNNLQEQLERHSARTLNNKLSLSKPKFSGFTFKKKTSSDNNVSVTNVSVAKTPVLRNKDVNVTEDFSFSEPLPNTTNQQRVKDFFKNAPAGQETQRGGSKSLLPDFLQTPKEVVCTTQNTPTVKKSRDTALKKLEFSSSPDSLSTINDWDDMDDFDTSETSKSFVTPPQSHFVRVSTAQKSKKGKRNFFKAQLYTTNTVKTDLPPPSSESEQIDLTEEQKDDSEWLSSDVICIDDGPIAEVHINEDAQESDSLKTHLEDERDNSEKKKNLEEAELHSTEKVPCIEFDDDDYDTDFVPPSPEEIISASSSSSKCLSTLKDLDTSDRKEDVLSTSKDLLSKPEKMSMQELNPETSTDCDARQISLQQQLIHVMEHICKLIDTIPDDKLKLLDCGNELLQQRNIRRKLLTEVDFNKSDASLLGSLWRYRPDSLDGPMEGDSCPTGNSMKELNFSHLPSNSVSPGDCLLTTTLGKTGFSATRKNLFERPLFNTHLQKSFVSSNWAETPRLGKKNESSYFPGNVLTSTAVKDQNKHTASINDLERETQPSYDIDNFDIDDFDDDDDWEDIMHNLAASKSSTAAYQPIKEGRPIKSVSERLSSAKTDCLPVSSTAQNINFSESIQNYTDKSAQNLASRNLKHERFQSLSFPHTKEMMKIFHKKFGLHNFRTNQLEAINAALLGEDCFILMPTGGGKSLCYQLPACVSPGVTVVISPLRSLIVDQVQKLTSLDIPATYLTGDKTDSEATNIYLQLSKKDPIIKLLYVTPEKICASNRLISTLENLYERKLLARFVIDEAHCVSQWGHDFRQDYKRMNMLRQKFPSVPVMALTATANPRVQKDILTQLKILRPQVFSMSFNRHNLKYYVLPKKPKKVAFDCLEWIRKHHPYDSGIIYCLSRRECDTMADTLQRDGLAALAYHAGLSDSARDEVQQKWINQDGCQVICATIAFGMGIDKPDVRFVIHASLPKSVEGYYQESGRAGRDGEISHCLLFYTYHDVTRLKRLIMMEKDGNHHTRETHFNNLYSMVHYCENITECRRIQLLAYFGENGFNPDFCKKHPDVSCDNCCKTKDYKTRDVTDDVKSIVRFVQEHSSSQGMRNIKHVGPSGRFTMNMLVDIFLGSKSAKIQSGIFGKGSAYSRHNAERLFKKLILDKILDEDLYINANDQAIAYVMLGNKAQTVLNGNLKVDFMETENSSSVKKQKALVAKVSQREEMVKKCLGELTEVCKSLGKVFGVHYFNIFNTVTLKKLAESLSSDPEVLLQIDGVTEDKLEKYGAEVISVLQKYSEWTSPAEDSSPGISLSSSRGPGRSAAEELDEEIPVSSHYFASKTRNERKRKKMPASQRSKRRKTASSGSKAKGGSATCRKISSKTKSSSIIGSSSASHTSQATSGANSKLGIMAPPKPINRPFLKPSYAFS
GLS inh: inhibitors of human glutaminase (GLS). GLS enzymatic activity, qHTS titration. Potency, µM (doses to about 45.5 µM), usual class: inhibitors. 410,000 compounds, 0.21% hits. AID 624170
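Coupled fluorescence readout: glutamate oxidase/HRP/Amplex Red detect glutamate formed by hKGA from L-glutamine (1 mM solution added). Buffer 45 mM KH2PO4 pH 8.2, 0.02% Tween-20; reads at t0 and 30 min RT.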
Numbers stand for hits; . = inactive; ? = inconclusive; / = no result given; [ ] = another dose, or the depositor's remark. An excerpt weighted towards active compounds, which were near 0.85% of everything screened. The call rests on the fitted dose curve; in most records, active means well fitted curve in the direction sought with a large enough effect; inconclusive means small, poorly fitted or top-dose-only effect, or another doubt; inactive means no such curve, though single readings can be large; an effect the other way counts as inactive or inconclusive.

SMILES	PGK inhibitor	RECQ1 inh	TDP1 inh	APE1 inh	BLM helicase inh	GLS inh
C#Cc1ccc([C@H]2C=C(C(=O)OCC=C)O[C@@H](OCC)[C@@H]2CCCO)cc1	.	22.4µM	.	.	.	.
Cc1cc(=O)oc2cc(NC(=O)[C@H](CCCCN)NC(=O)[C@H](CC3CCCCC3)NC(=O)OCC3c4ccccc4-c4ccccc43)ccc12	/	?	.	.	?	/
S=c1[nH]nc(-c2ccccc2)n1/N=C/c1ccc(Cl)cc1	.	/	/	.	.	15.8µM
COc1cccc(CCn2c(N)cc(=O)[nH]c2=S)c1OC	/	/	.	/	/	/
Cc1ccc(CCNC(=O)c2cc3c(s2)-c2ccccc2OC3)cc1	.	/	39.8µM	/	.	.
COc1ccc(C2Nc3ccccc3C(=O)N2CCc2ccc(Cl)cc2Cl)cc1COc1ccc(NC(C)=O)cc1 (configuration not stated)	/	/	.	/	/	/
O=C(COC(=O)c1cccc(OC(F)F)c1)Nc1ncccn1	.	/	44.7µM	.	/	?
CCCCC(O)C(=O)Nc1cc(C(F)(F)F)ccc1Cl (configuration not stated)	/	/	.	/	/	/
COc1ccc(CCNC(=O)CSc2ccc3ccccc3c2)cc1OC	.	.	.	.	.	.
CCOc1ccc(C(=O)/C=C/Nc2ccc(S(=O)(=O)Nc3onc(C)c3C)cc2)cc1	.	.	.	.	.	.
COc1ccc(C2=CC3=C(Br)C(=O)C(C)(O)C(=O)C3=CO2)cc1 (configuration not stated)	20µM	.	.	.	.	.
COC(=O)c1c(-c2ccc(OC)cc2)sc2ccccc12	/	/	20µM	.	/	/
O=C(O)CC(C(=O)O)c1ccc(OCCCCOc2ccc(C(CC(=O)O)C(=O)O)cc2)cc1 (configuration not stated)	.	/	28µM	.	.	.
CCN(CC)c1ccc(C=C2C(=O)OC3(CCCCC3)OC2=O)cc1	.	32µM	.	.	.	.
CC(=O)N1CCOc2cc(S(=O)(=O)Nc3cccc(C(F)(F)F)c3)c(Cl)cc21	.	/	11µM	.	.	.
O=C1N/C(=C\c2ccc(O)cc2)C(=O)c2ccccc21	.	.	.	?	32µM	.
O=C(O)c1cc(=O)c2c3nc4ccccc4oc-3cc(=O)c2[nH]1	/	/	/	/	?	28.2µM
C[n+]1cc2c3c(ccc2c2ccc4cc5c(cc4c21)OCO5)OCO3	/	.	.	.	.	3.2µM
CCCCn1cc[n+](C)c1	/	.	.	.	.	/
O=C(O)c1cc(-c2ccco2)nc2cc3ccccc3cc12	.	28.2µM	/	?	.	.
O=C(c1ccc(-n2cccn2)cc1)N1CCc2c([nH]c3ccccc23)C1c1ccccn1 (configuration not stated)	.	.	.	.	13µM	.
O=C1c2ccccc2CCC1CNCCc1ccc(O)cc1 (configuration not stated)	/	.	.	.	/	/
CCCN(C(=O)c1cccc(-n2cccc2)c1)c1c(N)n(Cc2ccccc2)c(=O)[nH]c1=O	?	/	45µM	6.7µM	/	?
CN(Cc1ccccc1)C(=O)C1CCN(S(=O)(=O)c2cccc3nonc23)CC1	.	/	.	.	.	10µM
O=C(Nc1nc2c(F)cc(F)cc2s1)c1ccc2c(c1)OCCO2	/	/	45µM	.	.	.
SMILES	PGK inhibitor	RECQ1 inh	TDP1 inh	APE1 inh	BLM helicase inh	GLS inh
CN1CCc2cc(O)c(O)cc2C1Cc1ccc(O)c(O)c1 (configuration not stated)	/	.	.	.	.	/
CCOC(=O)C1CCCN(C(=O)c2cc(-c3ccco3)nc3ccccc23)C1 (configuration not stated)	?	/	/	8.4µM	/	13µM
C=C(C)C(=O)OCCOCC	/	.	.	.	.	/
CC(=O)N1CCOc2cc(S(=O)(=O)Nc3cc(C(F)(F)F)ccc3Cl)c(C)cc21	.	/	.	/	.	.
COc1cc(/C=C/C(=O)C2C(=O)C=C(C)OC2=O)cc(OC)c1O (configuration not stated)	.	.	.	.	.	.
O=c1[nH]c(/C=C2\C=Nc3ccccc32)c(O)n1Cc1ccccc1F	.	.	.	.	.	7.94µM
O=C(c1ccc(=O)oc1)N1CCOCC1	?	.	/	14µM	.	11µM
Cc1ccc(C2c3c(C)nn(-c4ccc([N+](=O)[O-])cc4)c3N=C3C(=O)Nc4ccccc4N32)cc1 (configuration not stated)	/	.	.	.	.	/
N#C/C(=C\c1ccc(-c2cc(Cl)ccc2Cl)o1)C(=O)Nc1ccccc1C(=O)O	.	/	.[12.3 µM]	/	11.2µM	.
Oc1c(Cl)cc(Cl)cc1Sc1cc(Cl)cc(Cl)c1O	/	39.8µM	.	.	?	.
Oc1ccc(Br)cc1C1C=C(c2ccc3c(c2)OCO3)NC(c2ccc(F)c(Br)c2)N1 (configuration not stated)	/	/	.	/	/	/
COc1cc(/C=C2/SC(=S)N(CC(=O)O)C2=O)ccc1OCC(=O)Nc1ccc(C)c(C)c1	/	/	13µM	4.7µM	?	/
COc1cc(N)c(Cl)cc1C(=O)OCCCN1CCCCC1	/	.	.	.	.	/
COc1ccc(NC(=O)CSc2nnc(-c3cccc(S(=O)(=O)N4CCCC4)c3)n2-c2ccccc2)cc1	/	/	/	.	/	/
C/C=C(\C)C(=O)Nc1cccc(C2=NOC3(C2)C[C@@H](C(N)=O)N(C(=O)/C(C)=C/C)C3)c1 (some centres not stated)	.	.	.	.	.	.
Cc1ccc(Cn2cnc3c(cnn3C(C)(C)C)c2=O)cc1F	/	/	/	.	/	/
O=C(COC(=O)c1ccc(OC(F)(F)F)cc1)Nc1ncccn1	.	/	22.4µM	?	/	?
N#C/C(=C\c1c[nH]c2ccccc12)C(=O)c1ccc(O)c(O)c1	/	11µM	.	?	/	/
CSc1nc(O)c(/C=C2\C=Nc3ccccc32)[nH]1	.	.	.	.	.	.
CCC(=O)OC1(C)C(=O)C2=COC(c3ccc(OC)cc3)=CC2=C(Br)C1=O (configuration not stated)	20µM	?	.	.	.	.
Cn1c2ccccc2c2nnc(SCC(=O)Nc3cccc(C(=O)O)c3)nc21	.	/	/	.	.	.
